A selection: hits, their analogues and other compounds. The true share with any hit is near 10%.
GPT2 inh – Primary qHTS assay for inhibitors of Glutamate pyruvate transaminase 2 (GPT2); Potency, µM (series often up to 57.7 µM), for inactives: at the top dose activity change, negative = inhibition, usual class: inhibitors; Recombinant GPT2, coupled pyruvate oxidase/HRP Amplex Red fluorescence; Alanine aminotransferase 2 (Homo sapiens), Q8TD30; 0.25% of 100,000 active; also: nearly all actives have a fitted effect of over 60% in size
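Fluorescence of coupled pyruvate oxidase/HRP/Amplex Red system (50uM Amplex, 30 min, dark) reports pyruvate formed by GPT2. Enzyme reaction: 10ng/uL GPT2, 2mM L-alanine, 250uM a-KG, 30 min room temperature, pH 7.5; 50uM AOA control.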
NIH3T3 tox – Cytotoxic Profiling in NIH 3T3 Cell Line of Diverse Libraries Using Quantitative High-Throughput Screening. NIH 3T3 viability, CellTiter-Glo ATP luminescence, 48-72 h. Potency, µM (highest dose often 96.7 µM), for the others: at the highest dose activity change, negative = cytotoxicity, hits mostly inhibitors. 4.3% of 94,000 active. AID 1345082, 2018; also: nearly all actives have a fitted effect of over 55% in size
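Cytotoxicity was measured by CellTiter-Glo ATP luminescence after 48 or 72 h compound exposure at 37 °C. Mouse NIH 3T3 fibroblasts were seeded at 400 cells/well and dosed by 23 nL pin transfer.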
FLuc inh – Firefly luciferase inhibition profiling of diverse chemical library using quantitative high-throughput screening; Potency, µM (highest dose often 115 µM), most hits filed as inhibitors; Luciferin 4-monooxygenase (Photinus pyralis), P08659; purified P. pyralis luciferase, luminescence, biochemical; AID 1347043, 2019; 2.5% of 76,000 active; also: nearly all actives have a fitted effect of over 65% in size
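Inhibitors were tested against purified firefly luciferase in a biochemical, low-substrate format (both substrates at 10uM) and luminescence measured with a CCD imager.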
hNpr1 antagonist – Natriuretic polypeptide receptor (hNpr1) antagonism - Primary qHTS. Atrial natriuretic peptide receptor 1 (Homo sapiens), P16066. HEK293 hNpr1 GloSensor cGMP, ANP-stimulated luminescence. Potency, µM (highest dose often 46.3 µM), for the others: top-dose activity change, negative = inhibition, actives largely listed as inhibitors. 1.6% of 76,000 active. AID 1347048, 2019; calls by dose curve; also: nearly all actives have a fitted effect of over 60% in size
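Compound pre-incubated 30 min at room temperature on GloSensor-loaded HEK293 cells stably carrying hNpr1 and the pGS-40F cGMP biosensor. Stimulation uses hNppA at 0.1 nM final; luminescence is taken at baseline and 20 min post-agonist.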
HEK cytotox – Cytotoxic Profiling in HEK 293 Cell Line of Diverse Libraries Using Quantitative High-Throughput Screening; HEK 293 viability, ATP luminescence (CellTiter-Glo), 48-72 h; 6.6% of 94,000 active; AID 1345083, 2018; Potency, µM (top dose mostly 115 µM), for inactives: top-dose activity change, negative = cytotoxicity, actives largely listed as inhibitors; also: nearly all actives have a fitted effect of over 60% in size
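CellTiter-Glo luminescence (cellular ATP) was read after 48 or 72 hr of compound exposure at 37 degree Celsius. Cells were HEK 293 plated at 250 cells/well.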
An asterisk follows results filed as active; i = inactive; ? = inconclusive; / = no result given; [ ] = remark or other dose. Unless noted, calls follow the shape of the dose curve; as a rule, active = well fitted curve in the direction sought with a large enough effect; inconclusive = small, poorly fitted or top-dose-only effect, or another doubt; inactive = no such curve, though single readings can be large; an effect the other way counts as inactive or inconclusive. % is scaled to controls: 0 for no effect and ±100 for the full control effect; potency is read from the fitted curve at half-maximal effect.

SMILES	GPT2 inh	NIH3T3 tox	FLuc inh	hNpr1 antagonist	HEK cytotox
Cc1ccccc1CN1Cc2nc(-c3cccc(C(N)=O)c3)ccc2OCC1=O	i	?	i	-14%[70.6 µM]	71µM*
O=c1c2c(n(Cc3cccnc3)n1CCc1ccccc1)CN(CC1CCOC1)CC2 (configuration not stated)	i	45µM*	i	2%[70.6 µM]	-14%[172 µM]
CC(C)NC(=O)N[C@H]1CCN2C(=O)c3cc(/C=C/c4ccccc4)ccc3NC(=O)[C@H]12	1%[88.5 µM]	i	4µM*	5%[70.6 µM]	2%[172 µM]
O=C(NCC1CC1)c1ccc2nnc(-c3ccc(Cl)cc3Cl)n2c1	-3%	-27%	/	/	?
CN(C)CCN(C)[C@@H]1[C@H](O)[C@H](CO)O[C@@H]1CNC(=O)Nc1ccc(OC(F)(F)F)cc1	i	-5%	i	9%	0%
O=C(c1ccc(Cl)nc1)N1CCC2(C1)C(=O)N(CCc1ccccc1)c1ccccc12 (configuration not stated)	-2%	?	i	6%	?
CCOC(=O)CNC(=O)N1CCC(N2C(=O)C(OCC3CC3)C23CCCCC3)CC1 (configuration not stated)	-14%	-22%	i	7%	?
COCC(=O)NC[C@@H]1C=C(C)[C@H](Cc2nc3ccc(C(=O)OC)cc3[nH]2)C[C@H]1C(C)C	i	100µM*	i	-10%[70.6 µM]	63µM*
CC(C)(C)C(=O)NCCNC(=O)c1ccc(-c2cccc(C(F)(F)F)c2)cc1	/	?	/	/	28µM*
C=CCNC(=O)[C@@H]1Cc2cn(Cc3cccnc3)c3cccc(c23)[C@H](CC(C)C)N1	3%[88.5 µM]	?	i	-18%[70.6 µM]	50µM*
CN(C)C(=O)CNC(=O)c1cccc(-c2ccc(C(F)(F)F)cc2)c1	-22%	?	/	/	40µM*
CCC(O)c1cc2n(n1)CCN(c1nc(-c3ccccc3)nc3c1CCC3)C2 (configuration not stated)	1%	?	i	5%	?
CNC(=O)c1cc(C2CC2)nc2c1c(C1CCN(C(=O)c3ccccc3OC)CC1)nn2C	/	-9%	/	/	-2%
CCn1ccnc1CN1CCCC(CNC(=O)c2ccc(-c3ccccc3)cc2)C1 (configuration not stated)	i	?	i	-7%	?
CN1CCCC2(C1)CN(C)c1ccc(C(=O)NCC3CCCCC3)cc12 (configuration not stated)	i	89µM*	i	4%[70.6 µM]	112µM*
COCC(=O)N[C@H]1C[C@@H](Cc2cc(CN(C)c3ccccc3)on2)C1(C)C	?	?	i	-17%[70.6 µM]	45µM*
Cc1cc(C)cc(NC2=N[C@H]3[C@@H](O)[C@H](O)C[C@H](C(=O)NCCN4CCCCC4)[C@H]3S2)c1	-1%	-3%	i	-3%	i
O=C(NCCN1CCCCC1)c1ccc(-c2ccc(N3CCSCC3)nc2)cc1	i	28µM*	i	-21%	35µM*
CCOC(=O)C1CCCN(C(=O)c2cc(-c3ccc(Cl)cc3Cl)c3nncn3n2)C1 (configuration not stated)	i	?	/	/	?
Cc1ccc2nc(C3CCCN(Cc4cccc(-c5ccc(F)cc5F)c4)C3)[nH]c(=O)c2c1 (configuration not stated)	-6%	?	i	-25%	?
Cc1ccc(Nc2ccnc(N3CCN(C(=O)Cc4ccc(F)cc4)CC3)n2)cc1	i	32µM*	/	/	?
N#Cc1cc(CN2CCCC(C(=O)Nc3cccc(-c4ccc(F)cc4)c3)C2)c[nH]1 (configuration not stated)	-9%	18µM*	i	-25%	25µM*
COc1ccc(CC(=O)N2CCCC3(CNc4ncccc4[S+](=O)([O-])N3)C2)cc1 (configuration not stated)	/	i	/	/	i
Cc1ccc(OCC(=O)N2CC(Oc3ccc(-c4nc(-c5ccccc5)no4)cc3)C2)cc1	i	1%	?	1%	22%
O=C1CN(Cc2ccc(-c3cc(F)cc(F)c3)cc2)CCN1c1cc(Cl)ncn1	?	?	i	1%	?
COCCNc1nc(-c2c(C)noc2C)cc2cc(CO)oc12	1%[88.5 µM]	?	i	4%[70.6 µM]	-15%[172 µM]
CNC(=O)[C@@H]1CN(C(=O)c2nn(C)c3ccccc23)C[C@H]1c1n[nH]c(C)n1	5%	-6%	i	3%	1%
CCOCc1nc(C2CCCN2S(=O)(=O)c2c(C)nn(C)c2C)no1 (configuration not stated)	i	i	i	5%	i
